TLR9-MyD88 inh: inhibitors of TLR9-MyD88 association in cells, primary screen, cell-based, CHO, BLA complementation, fluorescence; Toll-like receptor 9 (Homo sapiens) + Myeloid differentiation primary response protein …; CCF4 FRET ratio; inhibition, % at 4.98 µM; 340,000 tested, 0.21% active;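 active means inhibition above the mean over all tested compounds plus 3 SD, cut at about 21% in these data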;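 further: 0% = DMSO only wells and 100% = clavulanate BLA inhibitor control wells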
NOD2 RIPK2 PPI: NOD2-RIPK2 binding disruptors in cells, primary screen, fluorescence, CHO cells, BLA complementation. CCF4 ratio. inhibition, % at 4.98 µM. 360,000 tested, 0.38% active; in the data active means inhibition above about 21%;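 further: 0% = vehicle only and 100% = reference blocker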
Target sequence (O43353 whole entry, looked up): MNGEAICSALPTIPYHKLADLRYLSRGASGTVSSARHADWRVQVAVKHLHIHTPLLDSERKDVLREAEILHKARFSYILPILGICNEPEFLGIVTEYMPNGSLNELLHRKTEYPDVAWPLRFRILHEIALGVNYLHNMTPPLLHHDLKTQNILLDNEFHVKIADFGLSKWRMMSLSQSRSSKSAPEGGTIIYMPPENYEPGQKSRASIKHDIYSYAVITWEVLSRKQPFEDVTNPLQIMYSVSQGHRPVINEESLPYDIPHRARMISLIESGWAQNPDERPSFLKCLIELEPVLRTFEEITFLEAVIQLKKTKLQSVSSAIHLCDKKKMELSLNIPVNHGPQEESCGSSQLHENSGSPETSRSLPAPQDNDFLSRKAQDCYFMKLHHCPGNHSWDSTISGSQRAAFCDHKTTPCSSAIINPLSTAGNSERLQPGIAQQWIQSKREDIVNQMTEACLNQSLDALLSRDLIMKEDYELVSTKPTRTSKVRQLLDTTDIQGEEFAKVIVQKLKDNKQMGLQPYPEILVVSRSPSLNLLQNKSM
TLR4 MyD88 comp: inhibitors of TLR4-MyD88 association in cells, primary screen, cell-based, HeLa CL3-4, BLA complementation, FRET ratio. HeLa CL3-4 TLR4/MyD88 BLA complementation. inhibition, % at 8.4 µM. 200,000 tested, 0.18% active; in the data active means inhibition above about 25%;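 further: 0% = vehicle and 100% = reference inhibitor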
IDE cell inh: human IDE inhibitors in live cells, primary screen, fluorescence polarization, HEK cells, FAbetaB substrate; AID 434962, 2010; inhibition, % at 5.59 µM; 320,000 tested, 0.41% active; FAbetaB cleavage; Insulin-degrading enzyme (Homo sapiens), P14735;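 active means percent inhibition above the average of all tested compounds plus 3 SD, set per screening campaign, cut at about 16% in these data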;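 further: IDE supplied by intact live HEK cells; FP after avidin binding of uncleaved biotin substrate so inhibition keeps polarization high; 0% = DMSO wells and 100% = 60 µM reference IDE inhibitor Ii1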
IDE cell activ: human IDE activators in live cells, primary screen, fluorescence polarization, HEK cells, FAbeta-B substrate; Insulin-degrading enzyme (Homo sapiens), P14735; FAbeta-B cleavage; 0% vehicle, 100% cell-free pure enzyme wells; activation, % at 5.96 µM; 340,000 tested, 0.073% active;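 active means activation above the mean of all tested compounds plus 3 SD, set per screening campaign, cut at about 17% in these data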
TLR9-MyD88 conf: TLR9-MyD88 association inhibitors, retest, confirmation, cell-based, CHO, BLA complementation, fluorescence, triplicate; shares compounds with TLR9-MyD88 inh; CCF4 FRET ratio; inhibition, % at 4.98 µM; 680 tested, 51% active;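 active means mean inhibition across three repeats above about 21% taken from the earlier screen, limit read from the data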;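 further: blue over green emission ratio reports constitutive TLR9 MyD88 association via BLA complementation; 0% = DMSO vehicle wells and 100% = clavulanate BLA inhibitor wells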
BLA counter-1: beta-lactamase reporter inhibitors in CHO cells, artefact control for TLR9-MyD88 binding inhibitor project, cell-based, fluorescence; inhibition, % at 4.98 µM; shares compounds with TLR9-MyD88 inh; 680 tested, 7% active; CHO-BLA cells, CCF4 FRET ratio, BLA reporter;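 active means mean inhibition above a 50% cutoff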;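 further: counterscreen of TLR9-MyD88 hits on CMV-driven BLA in CHO-K1 cells; 0% = DMSO alone and 100% = clavulanate blocking BLA; higher means less blue over green ratio so more BLA blockade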
TLR9 CHO tox: CHO cell viability loss – luminescence, single concentration, cytotoxicity control for TLR9-MyD88 binding inhibitor project; shares compounds with TLR9-MyD88 inh; TLR9-MyD88 CHO cells cytotoxicity; inhibition, % at 4.98 µM; 680 tested, 39% active; AID 588336, 2011; in the data active means inhibition above about 11%
NOD2 RIPK2 conf: NOD2-RIPK2 binding disruptors, retest, confirmation, fluorescence, CHO cells, BLA complementation, triplicate; shares compounds with NOD2 RIPK2 PPI; CCF4 FRET; inhibition, % at 4.98 µM; 1,200 tested, 70% active;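 active means mean inhibition across replicates above a set limit taken from the earlier primary screen, cut at about 21% in these data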;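 further: 0% = DMSO-only wells and the high end = clavulanate BLA-blocked wells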
BLA counter-2: NOD2-RIPK2 counterscreen BLA reporter activity. inhibition, % at 4.98 µM. AID 624371. CHO BLA reporter, CCF4 FRET ratio. shares compounds with NOD2 RIPK2 PPI. 1,200 tested, 57% active;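 active means mean inhibition above the low-control mean inhibition plus three low-control SD, cut at about 11% in these data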;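 further: 0% = DMSO only wells and 100% = clavulanate high control wells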
Starred values were filed as active, the others as inactive; x = not tested or not shown. Compounds with a hit are over-represented: about 0.87% of the library has one in this group of screens.

SMILES | TLR9-MyD88 inh | NOD2 RIPK2 PPI | TLR4 MyD88 comp | IDE cell inh | IDE cell activ | TLR9-MyD88 conf | BLA counter-1 | TLR9 CHO tox | NOD2 RIPK2 conf | BLA counter-2
CCn1c(Cl)c(C=O)s/c1=N\S(=O)(=O)c1ccccc1 | 48* | 94* | x | 1 | -12 | 53* | 29 | 96* | 98* | 38*
CCCNC(=O)c1nnsc1S(=O)c1ccc(Cl)cc1 (configuration not stated) | 48* | 80* | 9 | x | -15 | 49* | 4 | 100* | 85* | 25*
CC(=O)Oc1ccc(-c2cc3c(OC(C)=O)cc(OC(C)=O)cc3oc2=O)cc1 | 37* | 41* | x | 3 | -6 | 23* | 26 | 3 | 53* | 57*
Cc1ccc(/C=C2/NC(=O)N(c3ccccc3)C2=O)o1 | 2 | 6 | 19 | 4 | -4 | x | x | x | x | x
Cc1ccc(C(=O)CCC(=O)OC(C)C(=O)NC2CCCCC2C)cc1 (configuration not stated) | 7 | -3 | x | -1 | 8 | x | x | x | x | x
NS(=O)(=O)c1ccc(CCNC(=O)CSc2nc3ccsc3c(=O)n2C2CC2)cc1 | -6 | -12 | -1 | 4 | -6 | x | x | x | x | x
CCCCNc1c(-c2cc3ccccc3o2)nc2nc(C)cc(C)n12 | x | 10 | x | x | x | x | x | x | x | x
COc1ccc(NC(=O)/C(Cl)=C(/Cl)S(=O)Cc2ccccc2)cn1 (configuration not stated) | 43* | 92* | 9 | 0 | -7 | 49* | 32 | 99* | 92* | 30*
CC(C)(C)OC(=O)N1CCC(NC(=O)c2[nH]c(C(F)(F)F)nc2-c2ccccc2)CC1 | x | -4 | x | x | x | x | x | x | x | x
CNC(=O)c1nnsc1S(=O)c1ccc(Cl)cc1 (configuration not stated) | 46* | 57* | 7 | x | -15 | 51* | 4 | 97* | 54* | 28*
CC(C)(C)NC(=O)C(c1cc2ccccc2o1)n1c(=O)c(-c2cc3ccccc3[nH]2)nc2ccccc21 (configuration not stated) | x | 50* | x | x | x | x | x | x | 46* | 70*
Cc1ccc(C(=O)N/C(=C/c2ccc(-c3ccc([N+](=O)[O-])cc3)o2)C(=O)NCCCN(C)C)cc1 | 41* | 48* | x | -1 | 1 | 33* | 28 | 6 | 57* | 55*
Cc1ccc(NC(=O)c2nc(S(=O)(=O)Cc3ccccc3C)ncc2Cl)cc1C | 41* | 97* | x | 8 | 5 | 35* | 13 | 83* | 86* | 33*
COc1ccc(OC)c(/C=C2\NC(=O)NC2=O)c1 | -7 | 3 | x | 6 | 2 | x | x | x | x | x
O=C(O)CC12CC3CC(C1)CC(n1ncc(NCc4ccc5c(c4)OCO5)c(Cl)c1=O)(C3)C2 | x | x | 10 | 7 | x | x | x | x | x | x
CN1CCCC(n2nc(Cc3ccc(Cl)cc3)c3ccccc3c2=O)CC1 (configuration not stated) | 9 | -5 | x | 2 | 10 | x | x | x | x | x
COc1ccc(C2=CC(c3ccc(OC)c(OC)c3)n3nnnc3N2)c(OC)c1 (configuration not stated) | 39* | 44* | 4 | -2 | 0 | 21* | 26 | 8 | 3 | 7
O=C(NCCCSc1ccccc1)c1cc(Cl)ccc1O | -4 | 1 | x | x | -3 | x | x | x | x | x
CCc1ccc(NC(=O)c2nc(S(=O)(=O)Cc3ccccc3)ncc2Cl)cc1 | 47* | 96* | x | -1 | -4 | 50* | 31 | 98* | 94* | 40*
O=C(Nc1ccccc1)C1=C(c2ccccc2)S(=O)(=O)CCS1(=O)=O | 22* | 50* | 11 | x | -10 | 19 | 1 | 97* | 60* | 12*
CCOc1ccc(NC(=O)COc2cccc3cccnc23)cc1S(=O)(=O)N1CCCC1 | -11 | -6 | x | x | x | x | x | x | x | x
CCS(=O)(=O)c1ncc(Cl)c(C(=O)Nc2ccc(S(=O)(=O)N3CCC(C)CC3)cc2)n1 | 58* | 96* | x | -3 | -9 | 49* | 43 | 99* | 96* | 48*
CN1C[C@@H]2[C@@H]3C(=O)N(Cc4ccccc4)C(=O)[C@@H]3[C@](C)(C1=O)N2C(=O)c1ccc(Br)cc1 | 4 | 1 | x | x | 1 | x | x | x | x | x
CCCNC(=O)c1nnsc1S(=O)(=O)c1ccc(Cl)cc1 | 35* | 84* | 18 | x | -8 | 37* | 9 | 99* | 85* | 23*
COc1ccc(NC(=O)Cc2ccccc2)cn1 | -4 | 1 | -11 | 8 | -1 | x | x | x | x | x
SMILES | TLR9-MyD88 inh | NOD2 RIPK2 PPI | TLR4 MyD88 comp | IDE cell inh | IDE cell activ | TLR9-MyD88 conf | BLA counter-1 | TLR9 CHO tox | NOD2 RIPK2 conf | BLA counter-2
O=c1cc[nH]c2cc(Cl)ccc12 | -6 | -3 | -12 | 1 | 4 | x | x | x | x | x
CCOC(=O)c1ccc(NC(=O)c2nc(S(=O)(=O)Cc3ccccc3)ncc2Cl)cc1 | 42* | 55* | x | -3 | 0 | 30* | 23 | 99* | 87* | 50*
CC(=O)Nc1ccc(NC(=O)c2nc(S(=O)(=O)Cc3cccc(C)c3)ncc2Cl)cc1 | 27* | 82* | x | -12 | -3 | 44* | 34 | 97* | 81* | 44*
CCOC(=O)C1CCCN(S(=O)(=O)Cc2ccc(Cl)cc2)C1 (configuration not stated) | 8 | 5 | x | 1 | -1 | x | x | x | x | x
O=C1Nc2ccc(Br)cc2C12NNc1ccccc1O2 (configuration not stated) | 33* | 36* | 21 | 3 | 7 | 26* | 21 | 0 | 35* | 47*
Cc1cc(O)ccc1NC(=O)CCN1C(=O)c2ccc([N+](=O)[O-])cc2C1=O | 3 | -15 | 9 | 2 | 7 | x | x | x | x | x
Cc1ccc(Nc2ncnc3c2nnn3Cc2ccccc2)cc1 | x | 2 | x | -5 | x | x | x | x | x | x
CCOC(=O)C1=C(C)Nc2sc(C(=O)c3ccc(OC)cc3)c(N)c2C1c1ccc(C(=O)OC)cc1 (configuration not stated) | 44* | 39* | 10 | -1 | -5 | -1 | 9 | 7 | 5 | 20*
CCCC(=O)NC1=C(Cl)C(=O)c2ccccc2C1=O | 37* | 71* | x | x | -86 | 61* | 6 | 99* | 90* | 29*

Screens (PubChem)
